Screening data (PubChem BioAssay)
Pf growth 48h: P. falciparum growth inhibition at 48 hours (one generation). P. falciparum luciferase growth in erythrocytes, 48 h. Potency, µM (top dose mostly 28.7 µM), for the others: top-dose activity change, negative = inhibition, actives largely listed as inhibitors. 310,000 compounds, 5.9% hits. AID 504832; also: potency is read from the fitted curve at half-maximal effect; % is scaled to controls: 0 for no effect and ±100 for the full control effect
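Read-out is firefly luciferase luminescence from an integrated reporter in P. falciparum, so falling signal marks reduced parasite growth. Infected erythrocytes were at 2% hematocrit and 0.1% parasitemia (final) in Albumax-supplemented RPMI 1640.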
Shiga inhibitor: inhibitors of Shiga toxin in Vero cells | Vero cells, Shiga toxin protein synthesis inhibition reporter | inhibition, % at 38.7 µM | 290,000 compounds, 9.2% hits; in the data active = inhibition mostly above about 28%, no sharp cut-off; inactive = mostly below about 43%; also: 0% is about no effect
Pf growth 96h: P. falciparum growth inhibition at 96 hour, primary screen for plastid delayed-death inhibitors; P. falciparum luciferase reporter growth, 96 h; Potency, µM (doses to about 28.7 µM), without a hit: top-dose activity change, negative = inhibition, usual class: inhibitors; 320,000 compounds, 6.9% hits; AID 504834; also: potency is read from the fitted curve at half-maximal effect; % is scaled to controls: 0 for no effect and ±100 for the full control effect
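P. falciparum expressing integrated firefly luciferase, in erythrocytes at 2% hematocrit, 0.05% parasitemia, incubated with compounds 96 h at 37 C, 5% CO2. Growth inhibition read as loss of luminescence; two-generation exposure targets delayed-death apicoplast inhibitors.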
Cycloheximide cs: counter-screen hit for Shiga toxin inhibitors, cycloheximide | max response, % | cell reporter, cycloheximide protein synthesis inhibition counterscreen | 300,000 compounds, 12% hits | AID 2314; in the data active = max response mostly above about 13%, no sharp cut-off; inactive = mostly below about 14%; also: read at 38.3 µM for the half of the compounds with a filed dose; 0% is about no effect
* = called active by the depositor; ? = inconclusive; nt = not tested or not shown; [ ] = another dose, or the depositor's remark. A selection: hits, their analogues and other compounds. The true share with any hit is near 21%. Unless noted, calls follow the shape of the dose curve; as a rule, active = well fitted inhibition curve with a large enough effect; inconclusive = small, poorly fitted or top-dose-only effect, or another doubt; inactive = no such curve, though single readings can be large or run the other way.

SMILES | Pf growth 48h | Shiga inhibitor | Pf growth 96h | Cycloheximide cs
O=C1CN(C(=O)COC(=O)c2ccc(Cl)cc2)c2ccccc2N1 | 0% | nt | 0% | nt
CC(C)OC(=O)/C(=C/c1ccc(Br)cc1)NC(=O)c1ccco1 | 10% | 12 | 13µM* | 1
Cc1ccc(C(=O)CCC(=O)N2CCC(C(N)=O)CC2)s1 | -16% | nt | -11% | nt
COc1cccc(NC(=O)CN(C)C(C)C(=O)Nc2ccc(S(=O)(=O)N3CCCC3)cc2)c1 (stereo unspecified) | 9.3µM* | -7 | 4.7µM* | -2
Cc1ccc(C(=O)Nc2ccc(N3CCOCC3)nc2)cc1 | 35% | 75* | 106% | 20*
CCNC(=O)[C@@H]1CCCN1C(=O)[C@H](CCCN=C(N)N)NC(=O)[C@H](CC(C)C)NC(=O)[C@@H](Cc1c[nH]c2ccccc12)NC(=O)[C@H](Cc1ccc(O)cc1)NC(=O)[C@H](CO)NC(=O)[C@H](Cc1c[nH]c2ccccc12)NC(=O)[C@H](Cc1cnc[nH]1)NC(=O)[C@@H]1CCC(=O)N1 | 1.3µM* | nt | 1.5µM* | nt
CS(=O)(=O)c1ccc2nc(NC(=O)CN3C(=O)C4CC=CCC4C3=O)sc2c1 (stereo unspecified) | 4% | 8 | -1% | 12
COc1ccc(-c2nnc3sc(CCN4C(=O)c5ccccc5C4=O)nn23)cc1 | 5.2µM* | -9 | ? | -4
COc1ccc(CN2CCC(=O)N(CCO)CC2)cc1OC | -2% | 12 | 24% | 2
Cc1cc(C)c[n+](C(C)C(=O)c2ccc(-c3ccccc3)cc2)c1 (stereo unspecified) | 1.3µM* | -10 | 28% | -2
Nc1ccc(N(CCO)CCO)cc1 | ? | -9 | 33% | -2
O=C(NCCC1=CCCCC1)C1CCCN(S(=O)(=O)c2cccnc2)C1 (stereo unspecified) | nt | -18 | 3% | -8
CCn1c(/C=C/c2c[nH]c3ccccc23)nc2ccccc2c1=O | 66% | 50* | 40% | 41*
CC(=O)C1=C(O)C(=O)N(c2ccccn2)C1c1ccc(C)cc1 (stereo unspecified) | 4% | 15 | 0.37µM* | 12
CCc1ccccc1-n1c(SCC(=O)NC)nnc1-c1ccco1 | -7% | -6 | ? | -1
CCC(Cc1ccccc1)NC(=O)C1CC1 (stereo unspecified) | -29% | -11 | ? | -3
Cc1cc(O)ccc1Nc1nc(-c2cccnc2)cs1 | 200% | 51* | ? | 31*
CCCCCCCCCCC1=C(C)C(=O)C(OC)=C(OC)C1=O | nt | -13 | nt | -3
Cc1ccc(NC(=O)O/N=C/c2ccc(Br)cc2)cc1 | 55% | 37 | 30% | 11*
COc1ccc(-c2cc(C)no2)cc1S(=O)(=O)N1CCCN(Cc2ccccc2Cl)C1 | ? | -12 | 12µM* | -5
O=c1c2c(nc3cc(-c4ccc(F)cc4)[nH]n13)CCC2 | -4% | 100* | ? | 101*
CCOC(=O)c1sc(NC(=O)CSc2nc3c(c(=O)n2-c2ccc(F)cc2)SCC3)c(C(=O)OCC)c1C | 2.6µM* | -6 | 2.9µM* | -2
CN1CCN(CCCN2c3ccccc3Sc3ccccc32)CC1 | nt | -12 | nt | -2
O=C(c1ccc(Cl)cc1)c1coc2ccc(O)cc12 | 144% | 73* | 168% | 43*
Oc1ccc(CN2CCCCC2)nc1-c1ccccc1 | 0.52µM* | -27 | ? | -2
SMILES | Pf growth 48h | Shiga inhibitor | Pf growth 96h | Cycloheximide cs
CC(C)OC(=O)Cc1nc2sc(-c3ccccc3)cc2c(=O)[nH]1 | 123% | 69* | 31% | 61*
COc1cccc(C(=O)Cn2c(NCCCO)nc3ccccc32)c1 | -38% | nt | 87% | -1
Cc1cc(C(=O)Nc2ccc(C)c(S(=O)(=O)N3CCOCC3)c2)c(C)o1 | ? | 16 | 31% | 10
O=C1CC(N2CCN(c3ccccc3)CC2)C(=O)N1c1ccc2c(c1)OCCO2 (stereo unspecified) | 8% | -6 | 12% | 1
O=[N+]([O-])c1cc(S(=O)(=O)N2CCCC2)ccc1OCc1ccccc1 | -6% | 17 | 1% | 28*
O=C(Nc1ccccc1)c1ccc(S(=O)(=O)N2CCCCC2)cc1 | ? | 19* | ? | 11*
N/C(=N\OC(=O)c1cc(Br)ccc1Cl)c1cccnc1 | ? | 23 | ? | 9
COc1ccc(C(CNc2ccc(S(=O)(=O)N3CCCC3)cc2[N+](=O)[O-])N2CCCC2)cc1 (stereo unspecified) | ? | 2 | 10µM* | -3
CCCC1(c2ccccc2)NC(=O)N(CC(=O)Nc2cc(OC)cc(OC)c2)C1=O (stereo unspecified) | -22% | -9 | ? | -1
CCCn1c(C)cc(C(=O)COc2ccc(S(=O)(=O)N(CC)CC)cc2[N+](=O)[O-])c1C | -15% | 2 | ? | 19
O=C(CNc1cc(S(=O)(=O)N2CCOCC2)ccc1N1CCCC1)N1CCc2ccccc21 | 13µM* | -4 | ? | 1
CC(NC(=O)CCNS(=O)(=O)c1ccc2c(c1)oc(=O)n2C)c1ccccc1 (stereo unspecified) | 1% | -7 | 49% | -4
O=C(COC(=O)CNS(=O)(=O)c1cccc(Br)c1)Nc1ccccc1Sc1ccccc1 | 15% | -7 | 46% | 1
COc1cccc(CN2CC(C(=O)NCc3ncc(C)[nH]3)CCC2=O)c1 (stereo unspecified) | 45% | -2 | 29% | 1
CC(=O)c1cn(CCOc2ccccc2C)c2ccccc12 | 3.3µM* | 13 | 0% | -2
COc1cccc(N(CC(=O)N/N=C(\C)c2cccs2)S(C)(=O)=O)c1 | 0% | 12 | -7% | -1
CCc1ccccc1NC(=O)CCC(=O)N1CCSc2ccccc21 | -10% | -3 | 4.1µM* | 1
CN(c1ccc(C(=O)Nc2ccc(Cl)cn2)cc1)S(=O)(=O)c1ccccc1 | -13% | 20 | -27% | 12
COc1cc(NC(=O)c2cccnc2)c(OC)cc1NC(=O)c1ccc(Br)cc1 | -3% | 13 | 26% | -3
O=C(O)/C=C/c1cn(-c2ncc(C(F)(F)F)cc2Cl)c2ccccc12 | ? | -11 | -25% | -1
NC1=NC2(CCCCC2)N(c2cccc(Cl)c2)C(N)=N1 | nt | 3 | ? | 13
CC(C)C/C(O)=C/c1nc2cc(Cl)ccc2oc1=O | ? | 25 | ? | 4
O=C(Nc1ccc(NC(=O)c2ccccc2Cl)nc1)c1ccco1 | -22% | 69* | 10% | 17*
Cc1cccc(CNC(=O)c2ccc3nc(Cc4ccccc4F)oc3c2)n1 | -22% | 111* | -2% | 58*
CN(C)C(CNC(=O)c1cccc(S(=O)(=O)NCc2ccccc2)c1)c1ccco1 (stereo unspecified) | ? | nt | -24% | nt
SMILES | Pf growth 48h | Shiga inhibitor | Pf growth 96h | Cycloheximide cs
CCc1cccc(OCC(=O)Nc2cc(S(=O)(=O)N3CCOCC3)ccc2N2CCCC2)c1 | ? | -7 | 8.3µM* | -2
Cc1cc(C)n(CCNC(=O)c2ccco2)n1 | 16% | 57 | 1% | -1
CC1=NN(c2nc(-c3ccc(C#N)cc3)cs2)C(=O)C1 | -4% | 53* | 6% | 15
COc1ccccc1CN1CCN(Cc2nc(-c3ccccc3)no2)CC1 | 0% | 99* | -4% | 35*
O=C(Nc1ccn(Cc2ccc(Cl)cc2)n1)c1ccccc1 | 180% | 90* | 45%[5.75 µM] | 21*
CC(=O)c1ccc(OC(=O)CCc2nc3ccccc3s2)cc1 | 7% | 52 | 9% | 3
O=C(Nc1cccc(NC(=O)c2ccco2)c1)c1ccc2c(c1)OCO2 | 11% | 22 | -12% | 10
